Assay results taken from PubChem BioAssay (NCI).
The panel holds about 83,000 compounds, 20% with a hit somewhere; the sample as a whole holds those more often.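 96-well plates, one dose, 48 hours. Percent growth reported; active if below 10.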 Unmarked numbers belong to inactive results. Active and inactive are the calls of the source.

Tested on: MOLT-4 leukemia
Assay: NCI-60 one-dose screen, 48 h (100 = growth as untreated, 0 = no growth, -100 = all killed)
Settings: 10 µM

Row | Structure (SMILES) | growth
1 | Clc1ccc(/C=C2\CCCC3C2=Nc2ccccc2NC3c2ccc(Cl)cc2)cc1 (centres undefined) | 65.8%
2 | CCC(c1ccc(OC)cc1)C(CC)c1ccc(O)c(CN2CCN(C)CC2)c1 (centres undefined) | 57.4%
3 | CC[C@@H](C(=O)[C@H](C)[C@H](O)[C@@H](C)[C@H]1O[C@H]([C@@H](CC)C(=O)N(CC)CC)CC[C@H]1C)C1O[C@]2(C=C[C@@H](O)[C@]3(CC[C@@](C)([C@H]4CC[C@](O)(CC)[C@H](C)O4)O3)O2)[C@H](C)C[C@@H]1C (some centres undefined) | 28.9%
4 | O=C(NCCCNS(=O)(=O)c1ccc(Cl)cc1)Nc1ccc(-n2cc(-c3ccncc3)c(-c3ccc(Cl)c(O)c3)n2)cc1 | 15.6%
5 | Nc1ncnc2c1ncn2C1(CO)OCC(O)C(O)C1O (centres undefined) | 105%
6 | CN(C)CCOc1ccc(-c2nc3sccn3c2-c2ccnc(S(C)(=O)=O)n2)cc1 | 109%
7 | CC[C@H]1OC(=O)[C@H](C)[C@@H](O[C@H]2C[C@@](C)(OC)[C@@H](O)[C@H](C)O2)[C@H](C)[C@@H](O[C@@H]2O[C@H](C)C[C@H](N(C)C)[C@H]2O)[C@](C)(OC)C/C(C)=C2/O[C@@]1(C)C=C2C | 1.08% (active)
8 | COc1cc(/C=C2\CCCC3=C2NC(N)=NC3c2cc(OC)c(OC)c(OC)c2)cc(OC)c1OC (centres undefined) | -3.56% (active)
9 | O=[N+]([O-])c1cccc(/C=N/NC(=S)NC23CC4CC(CC(C4)C2)C3)c1 | 96.3%
10 | S=C(NCc1ccccc1)NCc1ccccc1 | 94.9%
11 | Cc1ccc(Cl)cc1NC(=O)CCl | 32%
12 | CCC(C)[C@H](NC(C)=O)C(=O)N[C@@H](CCCNC(=N)N)C(=O)N[C@@H](CCCCN)C(=O)N[C@@H](CC1CCC(O)CC1)C(=O)NC(C(=O)N[C@@H](CCSC)C(=O)N[C@@H](CCCNC(=N)N)C(=O)N[C@@]1(C)CCC/C=C\CCC[C@@](C)(C(=O)NC(C(=O)N[C@@H](CCC(=O)O)C(=O)N[C@@H](CC(C)C)C(=O)N[C@H](C(=O)N[C@@H](CCC(=O)O)C(N)=O)C(C)C)[C@@H](C)O)NC(=O)[C@H](CCC(N)=O)NC(=O)[C@H](CC(C)C)NC(=O)[C@H](CC(C)C)NC1=O)[C@@H](C)O (some centres undefined) | 97.3%
13 | COc1cc2cc(Oc3ccc(NC(=O)c4cccc(C(F)(F)F)c4)cc3)c(C)nc2cc1OC | 28.4%
14 | COC(=O)C1(O)NC(=C(C#N)C#N)C(C#N)=C1C(=O)c1ccc(OC)c(OC)c1 (centres undefined) | 92.1%
15 | NC(N)=N/N=C(\c1ccccc1)C(O)c1ccccc1 (centres undefined) | 99.9%
16 | COc1cc2cc(Oc3ccc(NC(=O)c4ccccc4)cc3)c(C)nc2cc1OC | 89.9%
17 | CS(=O)(=O)c1nccc(-c2c(-c3cccc(OCc4ccc(F)cc4)c3)nc3sccn23)n1 | 24.2%

Row | Structure (SMILES) | growth
18 | CCOC(=O)c1cc(C(=O)c2ccc(F)cc2F)n2ccccc12 | 87%
19 | O=C(N/N=C/c1ccc(Cl)cc1)c1ccccc1Nc1cccc(C(F)(F)F)c1 | 74.2%
20 | CC(C)(C)OC(=O)N1CCc2c(sc3ncnc(N/N=C/c4ccccc4Br)c23)C1 | 21.2%
21 | CC(C)N(CCOc1ccc(-c2nc3sccn3c2-c2ccnc(S(C)(=O)=O)n2)cc1)C(C)C | 52.4%
22 | CN(C)CCCOc1ccc(NC2=C(Cl)C(=O)C(Nc3ccc(OCCCN(C)C)cc3)=C(Cl)C2=O)cc1 | -23.4% (active)
23 | COc1cccc(C2C(C#N)=C(N)Oc3cc(N)ccc32)c1 (centres undefined) | 28.9%
24 | Cc1ccc(NCCN(C)CC(C)O)c2c(=O)c3ccccc3sc12 (centres undefined) | 2.58% (active)
25 | CCCCN(CCCC)C(=O)[C@H](CC)[C@@H]1CC[C@@H](C)[C@@H]([C@H](C)[C@@H](O)[C@@H](C)C(=O)[C@H](CC)C2O[C@]3(C=C[C@@H](O)[C@]4(CC[C@@](C)([C@H]5CC[C@](O)(CC)[C@H](C)O5)O4)O3)[C@H](C)C[C@@H]2C)O1 (some centres undefined) | 11.8%
26 | CC(C)N(CCOc1cccc(-c2nc3sccn3c2-c2ccnc(S(C)(=O)=O)n2)c1)C(C)C | 84.3%
27 | NC(=O)c1cccc(-n2ccc3cc(NC(=O)Nc4ccc(Cl)c(C(F)(F)F)c4)ccc32)n1 | 52%
28 | COc1cccc(-c2nc3sccn3c2-c2cccc(S(C)(=O)=O)c2)c1 | 104%
29 | COc1ccc(Cl)cc1Nc1nc(C(F)(F)F)ccc1C(=O)N/N=C/c1ccc(Cl)cc1 | 1.89% (active)
30 | CN(C)c1ccc(/C=N/NC(=O)c2ccccc2Nc2cccc(C(F)(F)F)c2)cc1 | 76.7%
31 | COc1cc2cc(Oc3ccc(NC(=O)Nc4cccc(C(F)(F)F)c4)cc3)c(C)nc2cc1OC | 0.812% (active)
32 | O=C(Nc1cc(Cl)cc2c1-c1ccc(Cl)cc1C2O)C(Cl)Cl (centres undefined) | 78.8%
33 | C/C(=N\O)c1ccc(NC(=O)CSc2nnc(-c3ccccc3)n2-c2ccccc2)cc1 | 95.2%
34 | CCN(CC)CCCOc1cccc2c1C(=O)c1cccc(OCCCN(CC)CC)c1C2=O | 4.98% (active)
